Screening data: PubChem BioAssay, National Center for Advancing Translational Sciences (NCATS)
A selection: hits, their analogues and other compounds. The true share with any hit is near 2.9%.
KDM5B inhibitor – inhibitors of human KDM5B histone demethylase; Potency, µM (highest dose often 57.7 µM), usual class: inhibitors; 2.6% of 220,000 active; Q9UGL1; KDM5B demethylase, FDH-coupled NADH fluorescence (FDH is formaldehyde dehydrogenase); also: nearly all actives have a fitted effect of over 70% in size
Target sequence (Q9UGL1 whole entry, looked up): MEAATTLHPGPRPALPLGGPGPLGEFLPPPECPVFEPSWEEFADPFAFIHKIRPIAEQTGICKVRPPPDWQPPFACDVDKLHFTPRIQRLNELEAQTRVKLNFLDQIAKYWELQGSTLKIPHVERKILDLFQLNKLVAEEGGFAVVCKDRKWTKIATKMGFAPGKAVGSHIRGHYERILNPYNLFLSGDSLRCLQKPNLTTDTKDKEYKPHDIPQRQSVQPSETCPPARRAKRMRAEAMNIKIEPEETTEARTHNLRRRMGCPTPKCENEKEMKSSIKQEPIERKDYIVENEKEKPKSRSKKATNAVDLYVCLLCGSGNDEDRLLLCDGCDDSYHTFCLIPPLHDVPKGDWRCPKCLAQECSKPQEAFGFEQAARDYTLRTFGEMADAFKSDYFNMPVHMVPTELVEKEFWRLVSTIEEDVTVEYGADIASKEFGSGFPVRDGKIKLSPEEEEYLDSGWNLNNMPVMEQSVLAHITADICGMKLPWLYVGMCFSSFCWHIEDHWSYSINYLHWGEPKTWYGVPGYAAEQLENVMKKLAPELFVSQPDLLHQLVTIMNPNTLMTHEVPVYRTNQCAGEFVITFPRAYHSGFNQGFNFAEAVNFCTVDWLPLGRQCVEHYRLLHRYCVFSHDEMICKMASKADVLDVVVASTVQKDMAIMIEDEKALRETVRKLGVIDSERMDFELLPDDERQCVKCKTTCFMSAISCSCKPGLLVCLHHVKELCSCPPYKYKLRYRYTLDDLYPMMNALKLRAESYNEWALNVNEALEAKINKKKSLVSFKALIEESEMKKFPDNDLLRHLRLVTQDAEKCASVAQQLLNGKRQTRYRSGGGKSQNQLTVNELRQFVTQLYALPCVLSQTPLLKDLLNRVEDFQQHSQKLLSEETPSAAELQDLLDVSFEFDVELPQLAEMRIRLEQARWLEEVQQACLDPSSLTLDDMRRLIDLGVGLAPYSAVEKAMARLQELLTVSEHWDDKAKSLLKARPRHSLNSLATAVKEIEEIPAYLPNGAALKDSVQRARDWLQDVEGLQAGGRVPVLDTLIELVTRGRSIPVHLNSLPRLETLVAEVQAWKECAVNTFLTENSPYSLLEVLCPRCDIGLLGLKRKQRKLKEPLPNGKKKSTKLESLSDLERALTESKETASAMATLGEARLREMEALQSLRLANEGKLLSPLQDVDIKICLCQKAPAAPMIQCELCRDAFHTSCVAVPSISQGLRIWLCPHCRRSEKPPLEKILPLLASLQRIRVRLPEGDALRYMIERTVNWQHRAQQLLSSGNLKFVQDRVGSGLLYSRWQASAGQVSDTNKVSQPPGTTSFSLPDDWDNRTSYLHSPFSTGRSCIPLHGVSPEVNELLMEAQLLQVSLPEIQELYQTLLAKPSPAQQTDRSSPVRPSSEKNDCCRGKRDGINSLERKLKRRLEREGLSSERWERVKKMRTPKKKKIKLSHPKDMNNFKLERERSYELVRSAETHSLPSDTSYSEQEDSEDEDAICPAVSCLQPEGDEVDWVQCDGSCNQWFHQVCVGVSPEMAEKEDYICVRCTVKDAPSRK
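Here, H3K4me3 peptide (12.5 µM in substrate mix) is demethylated by KDM5BΔAP, 200 nM final, after 10 min compound exposure. Formaldehyde product is coupled through FDH (0.25 U/mL in mix) to NADH fluorescence; 30-min ΔRFU feeds dose-response curves.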
SNCA viab count – counter-screen for SNCA expression inhibitors: cell viability. HEK-293-SNCA-luc viability, GF-AFC fluorescence, 24 h. 0.12% of 150,000 active. Potency, µM (series often up to 57.1 µM), most hits filed as cytotoxic; also: nearly all actives have a fitted effect of over 30% in size
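Cytotoxicity counterscreen: after 24 h compound treatment of genome-edited SNCA-luciferase HEK-293 cells, live-cell protease substrate GF-AFC read by fluorescence after 30 min; activity scaled between DMSO (0%) and medium-only (-100%), curves Hill-fitted.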
SNCA expr inhib – reduces expression of the alpha-synuclein gene. HEK-293 SNCA-luciferase knock-in, luminescence, 24 h. Potency, µM (highest dose often 57.2 µM), hits mostly inhibitors. 0.17% of 140,000 active; also: nearly all actives have a fitted effect of over 45% in size
IP6K1 inh – IP6K1 kinase inhibition; Q92551; IP6K1 kinase, ADP-Glo luminescence, 2 h; hits give low values; activity change, % (series mostly up to about 58 µM); 0.81% of 140,000 active; AID 1645851; in the data active = activity change below about -25%
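ADP-Glo luminescence measures ADP made by human IP6K1 during a 2 h RT reaction with ATP/IP6 (mix at 1.3 mM/130 uM); top library doses 57.5 and 19.1 uM final.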
Hits are given with their value; n = inactive; u = inconclusive; x = not tested or not shown; ! = a repeat was not active. Unless noted, calls follow the shape of the dose curve; as a rule, active = well fitted curve in the direction sought with a large enough effect; inconclusive = small, poorly fitted or top-dose-only effect, or another doubt; inactive = no such curve, though single readings can be large; an effect the other way counts as inactive or inconclusive.

SMILES	KDM5B inhibitor	SNCA viab count	SNCA expr inhib	IP6K1 inh
Cc1ccc2c(C(=O)NCc3ccc(Cl)cc3Cl)cnn2c1	u	n	n	n
CCOC(=O)Nc1cccc(C(=O)OCc2cccc(C(=O)OC)c2)c1	n	x	x	x
COc1ccc(Cl)cc1NC(=O)C(=O)c1c[nH]c2ccccc12	n	x	x	x
COc1ccc2[nH]cc(CCNC(=O)c3c(-c4ccccc4)cc(=O)n4c3CCCC4)c2c1	x	n	n	n
C[S+](=O)([O-])NC1CCN(c2nc3ncccc3o2)CC1	35µM!	n	u	n
Cn1nc(C(=O)NCC(=O)N2CCCCCNC(=O)CC2c2ccccc2)c2ccccc21 (centres undefined)	28µM	n	n	n
CC(=O)OCc1ccc(C(=O)NC(C)C(N)=O)cc1 (centres undefined)	n	x	x	x
CCc1ccc2oc(-c3ccc(NC(=O)c4ccc(OC)cc4)cc3)nc2c1	n	x	x	x
CN1CCC2(C1)CN(Cc1ccccc1)c1ccc(C(=O)NCCOc3ccccc3)cc12 (centres undefined)	28µM	n	n	n
CS(=O)(=O)NC[C@H]1O[C@@H](CC(=O)N2CCN(c3ccccn3)CC2)[C@H](O)[C@@H]1O	35µM	n	n	n
Cc1ccc(-c2ccc3nnc(CNC(=O)c4ccc(N(C)C)cc4)n3n2)cc1C	n	n	n	n
CCN(C(=O)Cn1cccc1-c1nc(-c2ccc(OC)c(F)c2)no1)c1cccc(C)c1	28µM	n	n	n
Cc1ccc(-c2cc3c(=O)n(CCNC(=O)Cc4cccc(F)c4)ccn3n2)cc1C	u	n	n	n
COc1ccc(CN2CC[C@H](c3nnc(-c4ccncc4)o3)C2)cc1	n	n	n	n
c1ccc(-c2cc3c(cn2)CN(Cc2ccc4[nH]ccc4c2)CCN3)cc1	n	u	n	n
c1ccc(CN2Cc3[nH]cnc3C[C@H]2c2nc(-c3ccccc3)no2)cc1	u	n	n	n
COc1ccccc1N1CCCc2ncc(C(=O)NCCOc3ccccc3)cc21	n	n	n	n
CC(C)c1nc2nccc(-c3ccsc3)n2n1	25µM	n	n	n
O=C(NC1CCCC1)N1CCCN(c2nc3ncccc3o2)CC1	28µM	n	n	n
O=C(NCC1CC1)c1ccc2c(c1)C1(CCN(CC3CC3)C1)CN2Cc1ccccc1 (centres undefined)	28µM	n	n	n
COCCn1cnc2ccc(-c3ccc(F)c(Cl)c3)nc2c1=O	32µM	n	n	n
C[C@@H](NC(=O)NC(C)(C)C)c1onc(-c2ccc(F)cc2)c1C(=O)O	n	n	u	n
Cc1cc(F)ccc1-c1[nH]nc2ncc(-c3ccnn3C)nc12	u	n	n	n
Cc1ccc(-n2nc3n(c2=O)CCN(C(=O)c2ccc(Cl)nc2)C3)cc1	25.1µM	n	n	n
COc1ccc(-c2nc(CSCC(=O)N3CCN(c4cc(Cl)ccc4C)CC3)c(C)o2)cc1	u	u	u	n
SMILES	KDM5B inhibitor	SNCA viab count	SNCA expr inhib	IP6K1 inh
CC(OC(=O)c1ccccn1)C(=O)C12CC3CC(CC(C3)C1)C2 (centres undefined)	n	x	x	x
COCCn1ccc2c(C3=CCOCC3)nc(-c3cccc4[nH]ncc34)cc21	28µM	n	n	n
O=C(NCc1ccc(C(F)(F)F)cc1)c1cc(Br)cn2ccnc12	14µM	u	n	n
CN(C)CCNC(=O)c1nc2nc(-c3ccccc3)c(-c3ccc(Cl)cc3)cc2n1C	28µM	u	u	n
Cc1ccc(-n2nc(-c3c(C)nc4scc(CC(=O)Nc5ccc(F)cc5)n4c3=O)cc2C)cc1	28.2µM	n	n	n
COC(=O)c1cccc(COC2CN(c3c(Cl)cccc3Cl)[S+](=O)([O-])c3ccccc32)c1 (centres undefined)	x	x	x	n
Cn1cccc1CN1CCC2(CC1)CN(c1ncccn1)CC2CO (centres undefined)	32µM	n	n	n
CN(C)C(=O)C1CCCN(c2nc3ncccc3o2)C1 (centres undefined)	25µM	n	n	n
CCOC(=O)c1ccc(N2C(=O)c3n[nH]c(-c4cccs4)c3C2c2ccc(C)cc2)cc1 (centres undefined)	n	n	n	n
CN1Cc2nc(-c3ccc4c(c3)OCO4)ccc2OCC1=O	32µM	n	n	n
COc1cccc(-c2nc3ccccc3c(=O)o2)c1	n	x	x	x
O=c1c2c(n(Cc3ccccc3)n1-c1ccccc1)CN(Cc1cccnc1)CC2	31.6µM	n	n	n
Cc1ccc(NC(=O)Nc2ccccc2Sc2nc3c(c(=O)n(C)c(=O)n3C)n2C)cc1C	n	x	x	x
CN(C)c1ccc(-c2ccnc(N[C@H]3CO[C@H]4[C@@H]3OC[C@H]4OC(=O)NC3CCCCC3)n2)cc1	32µM	n	n	n
Cn1ccc(NC(=O)c2ccc(-c3ncc4cnc(-c5cccc(F)c5)cn34)cc2)n1	u	n	n	n
Cc1noc(C)c1[S+](=O)([O-])N1CCCC2(COc3ccccc3C(=O)N2)C1 (centres undefined)	25µM	u	u	n
O=C(NCc1ccncc1)c1ccc(-c2ccc(N3CCCCC3)nc2)cc1	u	u	n	n
CN1CCOc2c(C(=O)NCCc3cnc[nH]3)cc(-c3ccccc3)cc21	32µM	n	u	n
COc1cccc(-c2ccc(CN3CCCC(NC(=O)Cc4ccc(F)cc4)C3)cc2)c1 (centres undefined)	x	x	x	n
COCc1nnc2n1CCC(NC(=O)c1n[nH]c3ccccc13)CC2 (centres undefined)	28µM	n	n	n
O=C1NC2(CCCN([S+](=O)([O-])c3ccsc3)C2)COc2ccccc21 (centres undefined)	32µM	n	n	n
Cc1noc(C)c1-c1cc2c(cc(-c3ccccc3)n2C)c(N2CCOCC2)n1	22µM	n	n	n
O=C(NCC1CC1)c1cc(Br)cn2ccnc12	u	n	n	n
CN(C)C(=O)c1[nH]cnc1C(=O)NCC(C)(C)C	n	x	x	x
COc1ccc(-c2cnc3n[nH]c(-c4ccc(F)cc4C)c3n2)cc1OC	32µM	n	n	n
SMILES	KDM5B inhibitor	SNCA viab count	SNCA expr inhib	IP6K1 inh
O=C(NCCn1ccn2nc(-c3ccc(F)cc3)cc2c1=O)c1cccc2[nH]ccc12	28.2µM	n	n	n
O=C(NCc1cccc(F)c1)C1CCCN(c2nc3ncccc3o2)C1 (centres undefined)	n	n	n	n
Cc1nc(-c2ccc(OC(F)(F)F)cc2)sc1C(=O)N1CCN(C=O)CC1	n	x	x	x
CC1(COc2ccccc2)COc2ccc(C(=O)NCCc3cnc[nH]3)cc2N1 (centres undefined)	35µM	n	u	n
O=c1cc(N2CCOCC2)oc2c(NCc3ccc(F)cc3)nccc12	35.5µM	n	n	n
CC(C)C[C@@H]1N[C@H](C(=O)N2CCN(C)CC2)Cc2c[nH]c3cccc1c23	32µM	n	n	n
CC(C)[C@@](C)(O)[C@@H]1CN(c2nc(-c3[nH]nc4ncccc34)c(F)cc2Cl)CCN1	x	29.9µM	x	n
